Screens: PubChem, National Center for Advancing Translational Sciences (NCATS)
Rows were chosen to be rich in hits. Some 6% of all compounds tested hit in one or more screens of this group.
D3 antag = qHTS of D3 Dopamine Receptor Antagonist: qHTS; D(3) dopamine receptor (Homo sapiens), P35462; D3R cells, DiscoveRx beta-arrestin luminescence, antagonist mode; hits give low values; max response, negative = inhibition, %; 2.5% of 360,000 active; in the data active = max response below about -50%; inconclusive = no clear call, values can overlap the other calls
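Cells plated overnight at 1500 cells/well, then exposed to library compounds with dopamine controls for 90 minutes at 37 degrees C. DiscoveRx reagent added for 30–60 minutes at room temperature; luminescence read, quantitative HTS format.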
D3 ag = qHTS of D3 Dopamine Receptor Agonist: qHTS | 0.58% of 410,000 active | AID 652048, 2013 | max activation, % | D(3) dopamine receptor (Homo sapiens), P35462 | D3R DiscoveRx beta-arrestin cells, luminescence, 90 min; in the data active = max activation above about 30%
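Agonist mode: compounds and dopamine controls were applied to plated cells for 90 min at 37 degrees C after an overnight attachment at 1500 cells/well. Luminescent read-out followed 30 - 60 minutes at room temperature with DiscoveRx detection reagent.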
D1 antag = Antagonist of Human D 1 Dopamine Receptor: qHTS | HEK293 TREx D1 cells, calcium flux, dopamine EC80; hits give low values | activity change, negative = inhibition, % at 10 µM | 3.2% of 360,000 active; in the data active = activity change below about -30%
Target sequence (P21728 whole entry, looked up): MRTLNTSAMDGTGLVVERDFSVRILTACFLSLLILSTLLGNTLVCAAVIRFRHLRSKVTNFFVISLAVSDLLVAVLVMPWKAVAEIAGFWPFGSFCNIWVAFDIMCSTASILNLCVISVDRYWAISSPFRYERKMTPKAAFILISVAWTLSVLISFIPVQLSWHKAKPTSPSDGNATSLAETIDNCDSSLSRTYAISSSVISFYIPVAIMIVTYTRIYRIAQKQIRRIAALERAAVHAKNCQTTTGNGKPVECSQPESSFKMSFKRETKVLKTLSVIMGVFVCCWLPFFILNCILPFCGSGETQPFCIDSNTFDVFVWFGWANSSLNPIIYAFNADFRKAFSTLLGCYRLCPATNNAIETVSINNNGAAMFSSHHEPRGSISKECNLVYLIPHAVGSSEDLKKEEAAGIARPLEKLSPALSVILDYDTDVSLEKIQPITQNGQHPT
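Calcium flux readout: force-coupled, inducible Hek293 Trex D1 line, cells induced overnight at 30 C with tetracycline, dye-loaded 30–90 min at RT. Antagonism scored against EC80 dopamine challenge given 180 s after compound.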
D1 agonist = Allosteric Agonists of the Human D1 Dopamine Receptor: qHTS. HEK293 T-REx D1 cells, calcium flux, agonist mode. 1% of 360,000 active. AID 504660, 2011. activation, % at 2 µM. D(1A) dopamine receptor (Homo sapiens), P21728; in the data active = activation above about 30%
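Agonism was scored from calcium flux recorded over 180 s (1 read/s) after pintool compound addition, following a 10-cycle baseline. Cells were inducible force-coupled HEK293 TREx D1, plated overnight at 30 C and loaded with no-wash calcium dye.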
D1 potentiator = Potentiators of Human D1 Dopamine Receptor: qHTS; D(1A) dopamine receptor (Homo sapiens), P21728; HEK293 TREx D1 cells, calcium flux, dopamine EC20 potentiation; potentiation, % at 10 µM; 0.036% of 360,000 active; AID 504651, 2011; in the data active = potentiation above about 30%
Of the large screens only hits and unclear results are named; the others gave an inactive call; ! = repeats disagree.

Cc1ccc(NC(=O)CSc2ncc3c(n2)-c2ccccc2N(C)S3(=O)=O)c(Cl)c1	none (no result: D3 antag)
COc1cc(-c2nnc(SCC(=O)NC3CCCC3)n2C)cc(OC)c1O	D1 antag -41
COc1ccc(S(=O)(=O)N2CCCCCC2)cc1C(=O)OCC(=O)NC(C)(C)C	D3 ag 39
O=C(/C=C/c1ccccc1)NC(=S)NNC(=O)Cc1cccs1	D3 antag -72.4
Cc1cccc(NC(=O)Cn2c(=O)n(CCc3ccccc3)c(=O)c3sc4ccccc4c32)c1	none (no result: D3 antag)
CCN1CN=C(NS(=O)(=O)c2ccc(C)cc2)NC1	D1 agonist 34 (no result: D1 antag)
CCOc1ccc(C(C)(C)C)cc1S(=O)(=O)n1nc(C)cc1C	D3 antag -50
COc1ccccc1N1CCN(CCOc2c(OC)cccc2OC)CC1	D3 antag -68.0
Cc1cc(-c2ccc(C)c(S(=O)(=O)NCCc3ccc(S(N)(=O)=O)cc3)c2)on1	D1 antag -63!
CC(C)C[C@@H](CN)NC(=O)c1nc[nH]c1C(=O)N[C@@H](CC(=O)O)C(=O)CNC[C@H](C)NC(=O)c1nc[nH]c1C(=O)N[C@@H](CC(=O)O)C(=O)O	D3 antag inconclusive (no result: D1 antag, D1 agonist, D1 potentiator)
Cc1ccc(NC(=O)C(C)c2cccc(C(=O)c3ccccc3)c2)cc1O (stereo not drawn)	D1 antag -32
Cc1onc(-c2ccccc2)c1C(=O)NNC(=S)NC(=O)c1ccc(Br)cc1	D1 agonist 134.4
NS(=O)(=O)c1ccc(CCNCc2cc(Br)ccc2OCc2ccccc2F)cc1	D1 antag -31
CN1CCN(/C=N/c2c(C#N)cnn2-c2ccccc2)CC1	D3 antag inconclusive
Cc1cc2nc(-c3cccc(NC(=O)CSc4ccc(Cl)cc4)c3)oc2cc1C	none (no result: D3 antag)
CCN1CCc2c(sc(NC(=O)CSc3ccccc3)c2-c2nc3ccccc3s2)C1	D1 agonist 403 (no result: D3 antag)
CCc1nc2c(OCc3ccc(C#N)cc3)cccn2c1N(C)C(=O)c1cccs1	none (no result: D1 antag, D1 agonist, D1 potentiator)
Cn1c(=O)c2c(nc3n(-c4ccc(O)cc4)c(-c4ccc(Br)cc4)cn23)n(C)c1=O	none (no result: D3 antag)
CCCCCCN1C[C@H](O)[C@@H](n2cc(-c3ccc(F)cc3)nn2)C[C@@H]1c1ccccc1	none (no result: D1 antag, D1 agonist, D1 potentiator)
CCOc1ccccc1NC(=O)Cn1c(=O)n(Cc2ccc(OC)cc2)c(=O)c2oc3ccccc3c21	none (no result: D3 antag)
COc1ccc(Cl)cc1NC(=O)C(=O)NCc1ccncc1	D1 antag -38
COc1ccc(Cc2c(C3CCCCC3)nc3c(Cl)cc(C(F)(F)F)cn23)c(C)c1	none (no result: D1 antag, D1 agonist, D1 potentiator)
Cc1ccccc1C(=O)N=c1ccn(-c2nc3ccccc3nc2NS(=O)(=O)c2ccc(F)cc2)cc1	D1 agonist 70
Cc1[nH]c2ccccc2c1C(=O)C(=O)NC1CC(=O)N(c2cccc(F)c2)C1 (stereo not drawn)	none (no result: D3 antag, D1 antag)
CC(C)=N/N=C1/NC(=O)C(c2ccc(Cl)cc2)S1 (stereo not drawn)	D3 antag -96 (no result: D1 antag, D1 agonist, D1 potentiator)
Cc1ccc(C)c(S(=O)(=O)N2CCC3(CC2)OCCO3)c1	D1 agonist 35.9
CCOc1cc(/C=C2\N=C(SC)SC2=O)cc([N+](=O)[O-])c1OC(C)=O	none
O=C(NCCc1cccs1)c1ccc(Cl)cc1	none
O=C(Nc1ccccc1F)N(CCCN1CCOCC1)Cc1cc2cc3c(cc2[nH]c1=O)OCCO3	D3 antag -55
Cc1cc2c(s1)c1cnn(Cc3ccc(C(F)(F)F)cc3)c(=O)c1n2C	none (no result: D3 antag, D3 ag)
CCOC(=O)c1cnn(-c2ccc(C(=O)Nc3cccc(C(C)=O)c3)cc2)c1N	none (no result: D3 antag)
CN1CCN(C(=O)CSc2nc3ccc(NC(=O)c4ccccc4F)cc3s2)CC1	none
Nc1cccc(-c2cn3ccsc3n2)c1	none (no result: D3 antag)
CC12CCC(C(=O)Nc3nccs3)(OC1=O)C2(C)C (stereo not drawn)	D1 antag -31
N#C/C(=N\Nc1cccc(Cl)c1)C(=O)c1ccccc1	D3 antag -86
Cc1cccc(N=Cc2cc3c(cc2[N+](=O)[O-])OCO3)c1	none
CN1CCc2c(sc(NC(=O)c3ccco3)c2C(N)=O)C1	D3 antag inconclusive
CO[C@@H]1CN(C)C(=O)c2cc(NS(=O)(=O)c3ccc(C)cc3)ccc2OC[C@H](C)N(Cc2nccs2)C[C@H]1C	none (no result: D1 antag, D1 agonist, D1 potentiator)
Cc1[nH]c2ccccc2c1C(=O)CSC(=S)N(C)C1CCCCC1	none
CC1CCCN(CCC(=O)c2ccc(Br)cc2)C1 (stereo not drawn)	none
N=c1oc2ccc(Br)cc2cc1C(=O)NCc1ccccc1	none
COc1ccc(N2CCN(CC(O)COc3cc(C)cc(C)c3)CC2)cc1 (stereo not drawn)	none
O=C(CN1CCCCCCC1)N/N=C/c1ccccc1F	D1 antag -39
COC(=O)c1ccc(-n2c(/C=C\c3cccc(Br)c3)nc3ccccc3c2=O)cc1	D1 antag -32 (no result: D3 antag)
COc1cc(NC(C)=O)c2ncccc2c1[N+](=O)[O-]	none
FC(F)(F)COc1cc(-c2nnc(SCc3ccccc3)n2Cc2ccco2)cc(OCC(F)(F)F)n1	D1 agonist 32.0
CC(C)CC(=O)NCc1nc2cccnc2n1Cc1ccccc1	none (no result: D3 antag)
COc1cc(C)c(Cl)cc1S(=O)(=O)N1CCCC1	D1 antag -34.4
Cc1ccc(NC(=O)CNC(C)c2ccccc2)cc1 (stereo not drawn)	D3 antag inconclusive
COc1ccc(NC(=O)CSc2nnnn2-c2ccccc2OC)c(OC)c1	D1 antag -68
COCCn1c(SCCN2CCCCC2)nc2ccccc2c1=O	D3 antag -65
O=C(Nc1ccccc1)c1nc[nH]c1C(=O)NCCNC(=O)c1[nH]cnc1C(=O)Nc1ccccc1	D3 ag 69 (no result: D1 antag, D1 agonist, D1 potentiator)
COc1cc(OC)cc(C(=O)NC2CC3CCC(C2)N3Cc2ccco2)c1 (stereo not drawn)	D3 antag -91, D1 antag -35
C#CC[N+]1(CC#Cc2ccccc2)CCCC1	D1 antag -52
CCc1nnc(N2CCN(c3ncnc4c3oc3ccccc34)CC2)s1	none
COc1ccccc1N1CCN(CCCCOc2c(OC)cccc2OC)CC1	D3 antag -108.2
Fc1ccccc1COc1ccc(Br)cc1CNCC1CCCO1 (stereo not drawn)	D1 antag -50
Cc1ccc(C(=O)COC(=O)CN2C(=O)C3C4C=CC(C4)C3C2=O)cc1[N+](=O)[O-] (stereo not drawn)	none
c1ccc(-c2noc(CN3CCN(c4cnccn4)CC3)n2)cc1	none
CCOc1ccc(C2C(C#N)=C(N)SC(N)=C2C#N)cc1OC	D1 agonist 40.2 (no result: D3 antag, D3 ag)
CCN1CCN(Cc2c(O)ccc3c2O/C(=C\c2ccccc2)C3=O)CC1	D1 agonist 51
Cc1cc2c(s1)c1cnn(Cc3ccc(SC(F)(F)F)cc3)c(=O)c1n2C	none (no result: D3 antag, D3 ag)
COc1ccccc1NC(=O)c1cc2c(n(-c3ccc(C)cc3)c1=O)CC(C)(C)CC2=O	D1 antag -30.9 (no result: D3 antag)
Cc1csc(NC(=O)c2cc(-c3ccco3)nc3ccccc23)n1	D1 antag -31
